# Test results from PubChem BioAssay (NCATS).
# Inconclusive results are not listed. Entries that show only a call come without a potency. Values without a mark were called inactive. Calls of active or inactive are those of the source. Calls come from the whole dose curve; as a rule, active = well fitted cell-killing curve with a large enough effect; inconclusive = small, poorly fitted or top-dose-only effect, or effect the other way; inactive = no such curve, though single readings can be large or run the other way.
# Key:
# [1] = Viability qHTS for spleen associated tyrosine kinase inhibitor (SYKi) naive MV4-11 cells (AID 1963823); note: nearly all actives have a fitted effect of over 40% in size
# How it was run: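 Cells: MV4-11, SYK inhibitor naive, 500 per well. Treatment: library compounds, 72 hr, 37 C, 5% CO2. Read-out: CellTiter-Glo luminescence after 10 min RT.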
# [2] = Viability qHTS for spleen associated tyrosine kinase inhibitor (SYKi) drug resistant MV4-11 cells (AID 1963824); note: nearly all actives have a fitted effect of over 35% in size
# How it was run: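 CellTiter-Glo luminescence, read 10 min after reagent addition, reports viability after a 72 hr compound exposure. Cells are an MV4-11 line made resistant to SYK inhibition, seeded at 500 per well onto compound-containing plates.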
# Potency is the fitted concentration of half-maximal effect.
Compound,Potency [1],Potency [2],viability (% of control) [1],"viability, % of control [2]"
CC1CC[C@]2(C(=O)O)CC[C@]3(C(=O)O)C(=CCC4[C@@]5(C)CC[C@H](O[C@@H]6O[C@H](CO)[C@@H](O)[C@H](O)[C@H]6O)C(C)(C)C5CC[C@]43C)C2C1C (stereo not given in full),inactive,inactive,–,–
COc1ccc(C(=O)c2ccccc2)c(O)c1,inactive,inactive,–,–
Cc1cnn(-c2ccccc2)c1NC(=O)COCc1ccccc1,inactive,inactive,–,–
O=Nc1c2[nH]c3ccccc3nc-2c2ccccc12,5.8 µM (active),10.3 µM (active),–,–
C[C@@H]1C(=O)O[C@H]2C[C@]34[C@H]5C[C@@H](C(C)(C)C)[C@]36[C@@H](OC(=O)[C@H]6O)O[C@]4(C(=O)O5)[C@]21O,inactive,inactive,–,–
CC(CCc1ccccn1)(CCc1ccccn1)C(=O)c1ccccc1,inactive,inactive,–,–
CC1(C=O)CC[C@]2(C(=O)O[C@@H]3O[C@H](CO)[C@@H](O)[C@H](O)[C@H]3O)CC[C@]3(C)C(=CCC4[C@@]5(C)C[C@H](O)[C@H](O[C@@H]6OC[C@@H](O)[C@H](O)[C@H]6O)[C@@](C)(CO)C5CC[C@]43C)C2C1 (stereo not given in full),–,–,95.5% [at 9.25 µM],103% [at 9.25 µM]
C[C@@H]1O[C@@H](OC[C@H]2O[C@@H](OCc3ccccc3)[C@H](O)[C@@H](O)[C@@H]2O)[C@H](O)[C@H](O)[C@H]1O,inactive,inactive,–,–
CCCCCc1ccc(/C=C/[C@H](O)[C@@H](CO)NC)cc1,11.6 µM (active),20.6 µM (active),–,–
CC/C=C\C[C@H]1C(=O)C=C[C@@H]1CCCCCCCC(=O)O,16.4 µM (active),23.1 µM (active),–,–
O=C(/C=C/c1ccc(O)c(O)c1)O[C@@H]1[C@@H](O)[C@H](OC2CCCCC2O)O[C@H](CO)[C@H]1O (stereo not given in full),inactive,inactive,–,–
C=Cc1ccc(O[C@@H]2O[C@H](CO[C@@H]3O[C@@H](C)[C@H](O)[C@@H](O)[C@H]3O)[C@@H](O)[C@H](O)[C@H]2O)cc1,inactive,inactive,–,–
C/C=C(\C)C(=O)OC[C@H]1O[C@@H](O[C@H]2[C@@H](O[C@H]3O[C@H](CO)[C@@H](O)[C@H](O)[C@H]3O[C@@H]3O[C@H](CO)[C@@H](O)[C@H](O)[C@H]3O)O[C@H](COC(=O)/C(C)=C/C)[C@@H](O)[C@@H]2O)[C@H](O)[C@@H](O)[C@@H]1O,–,–,81.8% [at 9.25 µM],79.8% [at 9.25 µM]
CCN(CCN(C)C)C(=O)CNCc1cc(C(N)=O)ccn1,inactive,inactive,–,–
CN(C)CCCCC(=O)Nc1ccc(NC(=S)NC(=O)c2ccc(C(C)(C)C)cc2)cc1,1.3 µM (active),1.46 µM (active),–,–
Cc1cc(Nc2nn(-c3ccccc3)c(=O)c3ccccc23)n[nH]1,0.146 µM (active),0.461 µM (active),–,–
CC(=O)O[C@@H]1CC2C(C)(C)C(=O)C=C[C@]2(C)C2CC[C@@]3(C)[C@H](c4ccoc4)OC(=O)[C@H]4O[C@]43[C@@]21C (stereo not given in full),10 µM (active),7.09 µM (active),–,–
CCOC(=O)[C@H](CCc1ccccc1)CC1(C(=O)N[C@H]2CCc3ccccc3N(CC(=O)O)C2=O)CCCC1,14.6 µM (active),14.6 µM (active),–,–
CC(C)C[C@@H](N)C(=O)N[C@H]1C(=O)N[C@@H](CC(N)=O)C(=O)N[C@H]2C(=O)N[C@H]3C(=O)N[C@H](C(=O)N[C@H](C(=O)O)c4cc(O)cc(O)c4-c4cc3ccc4O)[C@H](O)c3ccc(c(Cl)c3)Oc3cc2cc(c3O[C@@H]2O[C@H](CO)[C@@H](O)[C@H](O)[C@H]2O[C@H]2C[C@](C)(N)[C@H](O)[C@H](C)O2)Oc2ccc(cc2Cl)[C@H]1O,inactive,inactive,–,–
CC1CCC2C(C(=O)O)=CC3C(O)C(C)(C)CC123 (stereo not given),inactive,inactive,–,–
CCN(CC)Cc1cccc(/C=C/c2nc3ccc(F)cc3c(=O)n2-c2ccccc2Cl)n1,11.6 µM (active),9.2 µM (active),–,–
C=CC(C)(CC/C=C(\C)C(=O)OC)OC1OC(COC(=O)CC(C)(O)CC(=O)O)C(O)C(O)C1O (stereo not given),inactive,inactive,–,–
CC1=C2[C@@H]([C@H](C)CC[C@H]2/C=C(\C)C(=O)O)[C@H](O)C1,inactive,inactive,–,–
C=C1C(=O)OC2/C=C(\C)CC/C=C(\C=O)C(OC)C(OC(=O)C(C)CC)C12 (stereo not given),3.21 µM (active),2.02 µM (active),–,–
CC1=CC(=O)C[C@H]2[C@@H]1CC[C@@H](C)[C@]21CO[C@H](c2ccoc2)C1=O,inactive,inactive,–,–
